Shiga toxin inh = Shiga toxin inhibition | Vero cells, Shiga toxin protein synthesis inhibition reporter | inhibition, % at 38.7 µM | 290,000 compounds, 9.2% hits; in the data active = inhibition mostly above about 28%, no sharp cut-off; inactive = mostly below about 43%
Pf growth 48h = P. falciparum growth inhibition at 48 hours (one generation). P. falciparum luciferase growth in erythrocytes, 48 h. 310,000 compounds, 5.9% hits. Potency, µM (series often up to 28.7 µM), actives largely listed as inhibitors
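Parasite viability was followed by luminescence of a genomically integrated firefly luciferase. Cultures held 0.1% parasitemia at 2% hematocrit (final), incubated under 5% CO2 at 37 C.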
SARS PLpro yeast = inhibitors of SARS-CoV papain-like protease in yeast; 330,000 compounds, 0.19% hits; S. cerevisiae expressing SARS-CoV PLpro, growth rescue; Potency, µM (top dose mostly 32.9 µM), hits mostly activators; AID 485353; calls by dose curve; also: nearly all actives have a fitted effect of over 55% in size
Cycloheximide cs = counter-screen for Shiga toxin inhibitors: cycloheximide protein synthesis inhibition | cell reporter, cycloheximide protein synthesis inhibition counterscreen | max response, % | 300,000 compounds, 12% hits; in the data active = max response mostly above about 13%, no sharp cut-off; inactive = mostly below about 14%; also: read at 38.3 µM for the half of the compounds with a filed dose
AMA1-RON2 inh = AMA1-RON2 (P. falciparum) interaction inhibition. AlphaScreen AMA1-biotinylated RON2 peptide binding. Potency, µM (doses to about 58.2 µM), actives largely listed as inhibitors. 360,000 compounds, 0.2% hits; also: nearly all actives have a fitted effect of over 45% in size
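AMA1 (3D7) with his tag at 25 nM final met compounds first, then biotinylated RON2 peptide at 25 nM; detection used donor plus acceptor beads, 10 µg/mL apiece, read by AlphaScreen after 30 min at room temperature.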
Pf growth 96h = P. falciparum growth inhibition at 96 hours; P. falciparum luciferase reporter growth, 96 h; Potency, µM (series often up to 28.7 µM), actives largely listed as inhibitors; 320,000 compounds, 6.9% hits; AID 504834
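Plates of compound plus infected erythrocytes (2% hematocrit, 0.05% parasitemia final) incubate 96 hours, 37 C, 5% CO2. Detection reagent added; reduced luminescence from the parasites' luciferase reporter flags inhibition.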
Large screens that a line does not name were inactive. An excerpt weighted towards active compounds, which were near 19% of everything screened. Unless noted, calls follow the shape of the dose curve; as a rule, active = well fitted curve in the direction sought with a large enough effect; inconclusive = small, poorly fitted or top-dose-only effect, or another doubt; inactive = no such curve, though single readings can be large; an effect the other way counts as inactive or inconclusive.

O=C(Nc1nc2ccccc2n1Cc1ccc(Cl)cc1)c1ccco1	Pf growth 48h 12µM
O=C(Cc1n[nH]c(=O)c2ccccc12)Nc1cc(C(F)(F)F)ccc1-n1cncn1	Pf growth 48h inconclusive (no result: Shiga toxin inh, Cycloheximide cs)
O=C(O)c1ccc(CSC2CCCCC2)cc1	none
COc1cc(CNc2ccc(S(N)(=O)=O)cc2)ccc1OCc1ccccc1F	none (no result: Shiga toxin inh, Pf growth 48h, SARS PLpro yeast, Cycloheximide cs, Pf growth 96h)
Cc1ccc(C(=O)Nc2ncn[nH]2)cc1	Pf growth 96h inconclusive
Cc1cc(C)cc(NC(=O)c2sc3nc(C)cc(C)c3c2N)c1	Shiga toxin inh 117.6, Cycloheximide cs 25.1
Cc1cccc(N2CCN(C3=NC(=O)C(Cc4ccccc4)S3)CC2)c1 (stereo not given)	Pf growth 96h 12µM
CC1=C(C(=O)N(C)C)CC(CC(=O)NCCc2ccccn2)C(=O)N1Cc1ccc(C(C)(C)C)cc1 (stereo not given)	none (no result: Shiga toxin inh, Pf growth 48h, SARS PLpro yeast, Cycloheximide cs, Pf growth 96h)
O=C(c1nc2ccccn2c1CNCCCn1cccn1)N1CCCC1	Pf growth 96h 13µM
COc1cccc(C(=O)Nc2ccc(F)c(F)c2F)c1	Shiga toxin inh 136, Cycloheximide cs 35
C/C=C/c1ccc(OCCOCCOc2cccc3cccnc23)c(OC)c1	Pf growth 48h inconclusive, SARS PLpro yeast inconclusive
O=C(Nc1ccc(Cl)cc1)c1ccc(OCC2CCCO2)cc1 (stereo not given)	Shiga toxin inh 95, Cycloheximide cs 42
Fc1cccc(NC(=S)NCc2ccccn2)c1	Shiga toxin inh 94, Cycloheximide cs 50
C=CCN(C(=O)CSc1nc2c(sc3ccccc32)c(=O)n1CCN(CC)CC)c1ccccc1	Pf growth 48h inconclusive, AMA1-RON2 inh inconclusive
Clc1cccc2sc(N3CCOCC3)nc12	none (no result: Shiga toxin inh, Pf growth 48h, SARS PLpro yeast, Cycloheximide cs, Pf growth 96h)
CN(C)c1ccc(/C=C/[N+](=O)[O-])cc1	none
O=C(NNc1cccc(Cl)c1)c1cccnc1Cl	none
COc1ncnc2c1oc1ccccc12	Shiga toxin inh 111.9, Cycloheximide cs 48.3, Pf growth 96h 4.65µM
CC(=O)C1=NOC2C(=O)N(c3ccccc3)C(=O)C12 (stereo not given)	none
O=C1CC(c2ccccc2)c2cccc(F)c21 (stereo not given)	none
COc1cc(C(CCN2CCOCC2)c2c(OC)cc(OC)c3ccc(=O)oc23)cc(OC)c1OC (stereo not given)	none (no result: Pf growth 48h, SARS PLpro yeast, AMA1-RON2 inh, Pf growth 96h)
COc1ccc(C(=O)Nc2ccccc2NC(=O)c2ccc(OC)cc2)cc1	none (no result: Shiga toxin inh, Pf growth 48h, SARS PLpro yeast, Cycloheximide cs, Pf growth 96h)
COc1ccc(C(=O)NCCC2=CCCCC2)cc1OC1CCN(C(C)C)CC1	Shiga toxin inh 42, Pf growth 48h inconclusive, SARS PLpro yeast inconclusive, Cycloheximide cs 42
Cc1ccccc1NC(=S)NCCc1ccccc1	Cycloheximide cs 15
O=C(c1cc2ccccn2n1)N1CCC2(CC1)OCCO2	Pf growth 96h inconclusive
Cc1cccc(N(C(=O)Nc2ccccc2)C2=NCC(C)S2)c1 (stereo not given)	Shiga toxin inh 66, Cycloheximide cs 30, Pf growth 96h inconclusive (no result: Pf growth 48h)
O=C1CC(c2ccccc2)=Nc2ccccc2N1	none (no result: Pf growth 48h)
CC1CC(C)CN(C(=O)/C=C/c2ccc(S(=O)(=O)N3CCOCC3)cc2)C1 (stereo not given)	Pf growth 48h 9.3µM, Pf growth 96h 5.2µM (no result: Shiga toxin inh, Cycloheximide cs)
COc1cccc(/C=N/n2nnnc2N)c1O	Shiga toxin inh 59, Cycloheximide cs 21
CC(=O)Nc1ccc(-c2nc3cc(Cl)ccc3o2)cc1	Shiga toxin inh 109, Cycloheximide cs 52
COc1nnc(-c2ccc(C)c(S(=O)(=O)NC(C)C)c2)c2ccccc12	Pf growth 96h 2.6µM (no result: Pf growth 48h)
CCOC(=O)C(=CNc1ccc(NC2=NCC(C)S2)cc1)C(=O)OCC (stereo not given)	Pf growth 48h 9.3µM
O=C(c1cc(-c2ccc(O)cc2)on1)N1CCN(c2ccc(F)cc2)CC1	none
Cn1cc(Br)c(C(=O)NNC(=O)c2ccc(Br)cc2)n1	Shiga toxin inh active, Cycloheximide cs 35.3, Pf growth 96h inconclusive
CC(=O)Oc1cccc(N2C(=O)c3ccc(C(=O)O)cc3C2=O)c1	Pf growth 96h inconclusive
Cc1ccc2c(c1)/C(=N/OC(=O)c1ccc(F)cc1)CCS2	none
CC(=O)Nc1cc2c(cc1Br)OCCO2	none
O=C(OCC(=O)N(Cc1ccccc1)Cc1ccccc1)c1ccccc1NCCO	Pf growth 48h inconclusive (no result: Shiga toxin inh, Cycloheximide cs)
O=C(c1cc(S(=O)(=O)N2CCOCC2)ccc1Cl)N1CCC(Cc2ccccc2)CC1	Pf growth 48h inconclusive, Pf growth 96h inconclusive (no result: Shiga toxin inh, Cycloheximide cs)
Nc1nc(CCl)nc(N(c2ccccc2)c2ccccc2)n1	Pf growth 48h 5.2µM, Pf growth 96h 2.1µM
Nc1nnnn1/N=C/c1cc(Cl)ccc1O	none
CCCCCCCCN1C(=O)[C@H](CC(=O)N2CCC(c3ccccc3)CC2)C[C@@]2(C(=O)OC)CCCCC=C12	none (no result: Shiga toxin inh, Pf growth 48h, SARS PLpro yeast, Cycloheximide cs, Pf growth 96h)
COc1ccc(C(c2nnnn2Cc2ccccc2)N2CCN(c3nc4ccccc4s3)CC2)cc1OC (stereo not given)	Pf growth 48h 10µM, AMA1-RON2 inh inconclusive
Cc1cccc(NC(=O)Nc2ccc(C#N)cc2)n1	Cycloheximide cs 17.6, Pf growth 96h inconclusive
O=C(NN=C(c1ccccc1)c1ccccn1)c1ccccc1	none (no result: Shiga toxin inh, Pf growth 48h, Cycloheximide cs, Pf growth 96h)
Cc1ccc(C)c(Cn2c(CN(C)Cc3ccccc3)nc3c2c(=O)n(C)c(=O)n3C)c1	Pf growth 96h 13µM (no result: Pf growth 48h)
CCOC(=O)N1CCC(N2C(=O)c3ccccc3C2Nc2ccc(C)cc2)CC1 (stereo not given)	Pf growth 96h 9.3µM (no result: Pf growth 48h)
Cc1cc(C)n(Cc2ccc(NC(=O)c3c([N+](=O)[O-])c(C)nn3C)cc2)n1	none (no result: Pf growth 96h)
COC(=O)c1cccc(NC(=O)COc2cccc([N+](=O)[O-])c2)c1	Cycloheximide cs 16
COc1ccc(S(=O)(=O)N2CCCCC2c2cc(C(=O)N3CCOCC3)no2)cc1 (stereo not given)	none (no result: Shiga toxin inh, Pf growth 48h, SARS PLpro yeast, Cycloheximide cs, Pf growth 96h)
Cc1nnc(NC(=O)CSCc2ccccc2)s1	none
CCC(Oc1ccccc1OC)C(=O)Nc1ccc2c(c1)OCCO2 (stereo not given)	Cycloheximide cs 15.7
c1ccc(-c2cnc(-c3ccccc3)nc2)cc1	Shiga toxin inh 88, Cycloheximide cs 69 (no result: Pf growth 96h)
Cn1c(SCC(=O)Nc2ccc3nc(SCC(=O)N4CCCC4)sc3c2)nnc1-c1ccccc1	Pf growth 48h 9.3µM, Pf growth 96h 3.3µM
COc1ccc(N2CCn3c2nc2c3c(=O)n(CCc3ccccc3)c(=O)n2C)c(OC)c1	Pf growth 96h 12µM (no result: AMA1-RON2 inh)
COc1cc(/C=N/n2nnnc2N)ccc1O	Pf growth 96h 13µM (no result: Pf growth 48h)
